How the values were obtained:
Test in all cases: log2 ratio of Biotin-Ahx-Ub-VS probe labelling (fragment/DMSO); higher = less target engagement (more negative = stronger competition), active = hit call of the paper (q ≤ 0.05, log2 ratio ≤ -1)
Settings in all cases: compound concentration: 200 uM; treatment time: 3 h
[1] = target: T1, USP42 (UniProt Q9H9J4)
T1 sequence (whole entry): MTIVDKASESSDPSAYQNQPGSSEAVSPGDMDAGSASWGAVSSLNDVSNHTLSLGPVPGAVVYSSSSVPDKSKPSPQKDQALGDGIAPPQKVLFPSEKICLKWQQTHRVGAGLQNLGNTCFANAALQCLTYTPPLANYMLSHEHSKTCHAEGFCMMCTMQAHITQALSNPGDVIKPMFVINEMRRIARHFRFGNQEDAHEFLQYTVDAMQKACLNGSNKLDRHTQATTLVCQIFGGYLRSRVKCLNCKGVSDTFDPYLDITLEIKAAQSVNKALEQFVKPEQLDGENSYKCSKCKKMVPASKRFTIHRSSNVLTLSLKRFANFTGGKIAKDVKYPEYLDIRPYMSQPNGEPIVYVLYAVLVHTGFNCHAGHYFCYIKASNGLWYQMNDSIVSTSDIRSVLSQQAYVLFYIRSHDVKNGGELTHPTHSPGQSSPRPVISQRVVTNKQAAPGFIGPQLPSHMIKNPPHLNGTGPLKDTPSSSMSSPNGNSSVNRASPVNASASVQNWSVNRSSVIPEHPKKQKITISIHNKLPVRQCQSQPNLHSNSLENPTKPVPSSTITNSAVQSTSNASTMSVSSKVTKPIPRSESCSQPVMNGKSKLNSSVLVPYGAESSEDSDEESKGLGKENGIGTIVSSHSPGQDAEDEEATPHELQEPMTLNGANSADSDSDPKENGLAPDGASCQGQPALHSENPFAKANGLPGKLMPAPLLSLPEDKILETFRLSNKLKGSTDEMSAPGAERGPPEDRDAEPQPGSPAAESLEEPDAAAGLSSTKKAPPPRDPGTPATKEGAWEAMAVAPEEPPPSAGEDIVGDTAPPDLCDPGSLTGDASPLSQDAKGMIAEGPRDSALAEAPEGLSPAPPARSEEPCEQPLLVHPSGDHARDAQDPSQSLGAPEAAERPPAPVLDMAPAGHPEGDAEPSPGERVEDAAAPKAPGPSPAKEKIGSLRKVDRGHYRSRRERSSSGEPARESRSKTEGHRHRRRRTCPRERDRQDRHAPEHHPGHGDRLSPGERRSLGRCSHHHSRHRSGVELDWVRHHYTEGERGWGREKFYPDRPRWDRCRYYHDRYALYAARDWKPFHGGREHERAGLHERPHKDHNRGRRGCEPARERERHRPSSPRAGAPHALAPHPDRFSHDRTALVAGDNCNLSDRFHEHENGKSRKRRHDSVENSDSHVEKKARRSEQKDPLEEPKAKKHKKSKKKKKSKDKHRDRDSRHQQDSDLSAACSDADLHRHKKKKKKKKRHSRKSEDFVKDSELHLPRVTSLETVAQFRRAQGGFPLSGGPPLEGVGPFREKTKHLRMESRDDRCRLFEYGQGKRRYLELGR
Method in brief: (§1)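 Labelling with Biotin-Ahx-Ub-VS (0.5 µM final, 1 h) followed a 3 h triplicate treatment of HEK293T lysate (495 µg per sample, Tris/CHAPS/IGEPAL buffer with protease inhibitors) with fragment at 200 µM or vehicle. Labelled DUBs were NeutrAvidin-enriched, digested with LysC and trypsin, and run by diaPASEF LC-MS/MS. The values, average log2 fragment/vehicle ratios by unpaired t-test, come from global-median-normalised Spectronaut label-free quantities. Proteins with ≥2 unique peptides were used.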

[2] = target: USP46 (UniProt P62068)
Method in brief: as §1

[3] = target: T2, USP47 (UniProt Q96K76)
T2 sequence (whole entry): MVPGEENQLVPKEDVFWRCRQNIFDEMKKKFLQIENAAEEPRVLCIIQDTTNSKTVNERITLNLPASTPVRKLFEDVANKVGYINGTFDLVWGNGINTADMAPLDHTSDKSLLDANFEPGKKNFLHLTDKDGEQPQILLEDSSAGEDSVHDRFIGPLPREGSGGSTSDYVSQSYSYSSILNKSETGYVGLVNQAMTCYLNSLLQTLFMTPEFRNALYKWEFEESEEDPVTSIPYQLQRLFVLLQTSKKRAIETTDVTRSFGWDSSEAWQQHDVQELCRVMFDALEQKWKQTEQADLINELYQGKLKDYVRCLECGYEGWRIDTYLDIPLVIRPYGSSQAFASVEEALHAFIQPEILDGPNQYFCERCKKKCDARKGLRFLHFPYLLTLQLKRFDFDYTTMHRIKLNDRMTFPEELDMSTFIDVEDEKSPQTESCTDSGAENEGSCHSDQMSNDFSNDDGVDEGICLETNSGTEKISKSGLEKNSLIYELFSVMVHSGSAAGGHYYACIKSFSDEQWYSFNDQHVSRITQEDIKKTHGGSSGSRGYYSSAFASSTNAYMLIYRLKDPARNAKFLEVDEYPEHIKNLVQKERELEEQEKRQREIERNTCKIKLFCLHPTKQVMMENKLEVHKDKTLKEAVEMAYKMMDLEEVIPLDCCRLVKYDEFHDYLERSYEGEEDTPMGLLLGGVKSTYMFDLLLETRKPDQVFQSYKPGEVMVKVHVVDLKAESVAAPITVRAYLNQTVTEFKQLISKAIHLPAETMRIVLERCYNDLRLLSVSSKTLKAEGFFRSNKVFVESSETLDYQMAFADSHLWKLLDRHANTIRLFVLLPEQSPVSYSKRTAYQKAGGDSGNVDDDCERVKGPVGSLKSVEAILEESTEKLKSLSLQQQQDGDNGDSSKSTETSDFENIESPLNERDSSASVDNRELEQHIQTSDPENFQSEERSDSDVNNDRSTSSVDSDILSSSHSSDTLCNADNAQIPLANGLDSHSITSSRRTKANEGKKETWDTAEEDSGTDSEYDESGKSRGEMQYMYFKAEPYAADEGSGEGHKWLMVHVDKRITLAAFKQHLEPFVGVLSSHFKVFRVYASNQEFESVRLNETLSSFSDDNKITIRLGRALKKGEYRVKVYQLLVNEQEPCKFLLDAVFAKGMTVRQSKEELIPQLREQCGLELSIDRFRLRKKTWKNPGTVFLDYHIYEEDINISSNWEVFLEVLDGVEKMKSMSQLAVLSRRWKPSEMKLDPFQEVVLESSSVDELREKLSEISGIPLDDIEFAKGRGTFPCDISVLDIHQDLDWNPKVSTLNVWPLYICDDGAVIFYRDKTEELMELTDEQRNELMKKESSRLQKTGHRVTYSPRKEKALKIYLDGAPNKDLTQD
Method in brief: as §1

[4] = target: T3, USP48 (UniProt Q86UV5)
T3 sequence (whole entry): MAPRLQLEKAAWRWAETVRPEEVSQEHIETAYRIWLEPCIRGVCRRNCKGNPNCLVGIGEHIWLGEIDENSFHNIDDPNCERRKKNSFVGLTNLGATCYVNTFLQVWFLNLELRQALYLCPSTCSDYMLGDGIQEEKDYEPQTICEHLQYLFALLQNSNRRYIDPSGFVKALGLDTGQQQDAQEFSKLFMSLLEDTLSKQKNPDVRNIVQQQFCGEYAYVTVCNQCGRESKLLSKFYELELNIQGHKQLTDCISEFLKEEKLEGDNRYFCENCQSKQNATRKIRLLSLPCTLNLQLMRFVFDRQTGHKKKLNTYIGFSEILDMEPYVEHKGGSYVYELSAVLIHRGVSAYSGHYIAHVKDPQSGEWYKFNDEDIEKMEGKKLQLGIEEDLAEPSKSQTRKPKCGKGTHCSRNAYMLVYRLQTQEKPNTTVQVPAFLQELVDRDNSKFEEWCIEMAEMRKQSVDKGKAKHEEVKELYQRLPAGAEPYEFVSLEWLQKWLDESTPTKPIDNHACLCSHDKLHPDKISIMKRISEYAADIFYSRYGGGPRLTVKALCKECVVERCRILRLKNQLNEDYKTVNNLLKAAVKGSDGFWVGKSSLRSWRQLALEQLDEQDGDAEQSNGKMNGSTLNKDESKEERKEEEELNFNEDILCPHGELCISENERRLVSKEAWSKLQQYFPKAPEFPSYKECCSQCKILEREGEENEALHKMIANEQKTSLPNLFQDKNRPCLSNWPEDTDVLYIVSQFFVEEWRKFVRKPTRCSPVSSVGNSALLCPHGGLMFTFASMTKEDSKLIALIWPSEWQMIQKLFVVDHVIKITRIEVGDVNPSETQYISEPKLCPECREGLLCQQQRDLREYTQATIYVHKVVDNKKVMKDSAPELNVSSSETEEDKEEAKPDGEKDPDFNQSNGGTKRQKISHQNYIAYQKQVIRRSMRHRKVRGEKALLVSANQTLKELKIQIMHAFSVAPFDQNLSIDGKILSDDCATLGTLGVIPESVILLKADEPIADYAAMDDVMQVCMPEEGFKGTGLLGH
Method in brief: as §1

[5] = target: T4, USP5 (UniProt P45974)
T4 sequence (whole entry): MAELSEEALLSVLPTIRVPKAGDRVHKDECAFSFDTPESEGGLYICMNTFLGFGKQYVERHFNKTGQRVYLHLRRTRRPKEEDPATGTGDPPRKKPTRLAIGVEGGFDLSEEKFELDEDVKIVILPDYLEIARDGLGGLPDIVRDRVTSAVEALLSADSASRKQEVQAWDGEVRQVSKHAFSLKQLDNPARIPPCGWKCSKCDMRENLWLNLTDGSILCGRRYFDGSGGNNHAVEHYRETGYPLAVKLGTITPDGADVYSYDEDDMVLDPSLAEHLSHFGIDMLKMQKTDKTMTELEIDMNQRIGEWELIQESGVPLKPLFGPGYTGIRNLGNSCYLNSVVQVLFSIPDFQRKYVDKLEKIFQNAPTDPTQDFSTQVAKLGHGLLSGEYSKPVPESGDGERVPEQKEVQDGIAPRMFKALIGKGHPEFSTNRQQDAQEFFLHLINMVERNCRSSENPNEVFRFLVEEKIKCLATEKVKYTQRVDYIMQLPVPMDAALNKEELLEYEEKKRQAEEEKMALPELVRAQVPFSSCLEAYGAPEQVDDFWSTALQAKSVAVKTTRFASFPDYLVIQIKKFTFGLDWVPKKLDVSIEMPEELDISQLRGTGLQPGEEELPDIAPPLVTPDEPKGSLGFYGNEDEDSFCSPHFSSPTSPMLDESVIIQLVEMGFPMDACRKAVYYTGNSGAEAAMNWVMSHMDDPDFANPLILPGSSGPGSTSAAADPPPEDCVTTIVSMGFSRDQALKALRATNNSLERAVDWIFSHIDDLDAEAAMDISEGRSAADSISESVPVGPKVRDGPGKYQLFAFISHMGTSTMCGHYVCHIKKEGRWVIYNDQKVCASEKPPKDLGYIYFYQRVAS
Method in brief: as §1

[6] = target: USP54 (UniProt Q70EL1)
Method in brief: as §1

[7] = target: USP7 (UniProt Q93009)
Method in brief: as §1

[8] = target: T5, USP8 (UniProt P40818)
T5 sequence (whole entry): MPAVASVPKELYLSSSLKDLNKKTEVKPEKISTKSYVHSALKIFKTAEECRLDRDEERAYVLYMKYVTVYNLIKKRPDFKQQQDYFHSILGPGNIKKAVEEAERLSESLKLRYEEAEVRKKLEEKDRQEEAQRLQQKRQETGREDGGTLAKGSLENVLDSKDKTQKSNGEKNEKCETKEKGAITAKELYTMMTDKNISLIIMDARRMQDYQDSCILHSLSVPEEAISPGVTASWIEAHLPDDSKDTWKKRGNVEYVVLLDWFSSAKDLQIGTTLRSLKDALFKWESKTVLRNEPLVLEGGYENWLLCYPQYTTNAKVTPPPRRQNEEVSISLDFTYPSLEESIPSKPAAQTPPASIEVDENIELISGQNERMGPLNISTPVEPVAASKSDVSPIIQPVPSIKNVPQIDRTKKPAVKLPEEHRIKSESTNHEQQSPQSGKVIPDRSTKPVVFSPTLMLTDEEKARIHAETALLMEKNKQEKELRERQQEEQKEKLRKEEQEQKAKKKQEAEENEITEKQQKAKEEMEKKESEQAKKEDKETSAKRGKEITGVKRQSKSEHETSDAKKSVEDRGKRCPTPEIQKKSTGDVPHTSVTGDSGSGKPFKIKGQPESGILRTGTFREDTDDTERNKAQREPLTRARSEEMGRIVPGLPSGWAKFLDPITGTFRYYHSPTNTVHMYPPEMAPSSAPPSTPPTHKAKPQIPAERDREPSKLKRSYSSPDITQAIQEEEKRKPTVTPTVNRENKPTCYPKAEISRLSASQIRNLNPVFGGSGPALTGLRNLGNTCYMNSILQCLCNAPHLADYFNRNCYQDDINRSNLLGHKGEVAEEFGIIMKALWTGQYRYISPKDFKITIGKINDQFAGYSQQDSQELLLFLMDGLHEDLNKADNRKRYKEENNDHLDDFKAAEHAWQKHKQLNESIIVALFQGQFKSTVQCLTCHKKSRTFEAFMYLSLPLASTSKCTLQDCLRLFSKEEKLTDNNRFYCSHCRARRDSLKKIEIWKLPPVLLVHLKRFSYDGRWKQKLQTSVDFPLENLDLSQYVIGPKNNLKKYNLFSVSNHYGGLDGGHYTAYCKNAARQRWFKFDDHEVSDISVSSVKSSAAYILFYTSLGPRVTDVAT
Method in brief: as §1

[9] = target: USP9X (UniProt Q93008)
Method in brief: as §1

[10] = target: UniProt O00487
Method in brief: as §1

Measured: log2 ratio of Biotin-Ahx-Ub-VS probe labelling

Sequence of USP7 (Q93009 whole entry, looked up): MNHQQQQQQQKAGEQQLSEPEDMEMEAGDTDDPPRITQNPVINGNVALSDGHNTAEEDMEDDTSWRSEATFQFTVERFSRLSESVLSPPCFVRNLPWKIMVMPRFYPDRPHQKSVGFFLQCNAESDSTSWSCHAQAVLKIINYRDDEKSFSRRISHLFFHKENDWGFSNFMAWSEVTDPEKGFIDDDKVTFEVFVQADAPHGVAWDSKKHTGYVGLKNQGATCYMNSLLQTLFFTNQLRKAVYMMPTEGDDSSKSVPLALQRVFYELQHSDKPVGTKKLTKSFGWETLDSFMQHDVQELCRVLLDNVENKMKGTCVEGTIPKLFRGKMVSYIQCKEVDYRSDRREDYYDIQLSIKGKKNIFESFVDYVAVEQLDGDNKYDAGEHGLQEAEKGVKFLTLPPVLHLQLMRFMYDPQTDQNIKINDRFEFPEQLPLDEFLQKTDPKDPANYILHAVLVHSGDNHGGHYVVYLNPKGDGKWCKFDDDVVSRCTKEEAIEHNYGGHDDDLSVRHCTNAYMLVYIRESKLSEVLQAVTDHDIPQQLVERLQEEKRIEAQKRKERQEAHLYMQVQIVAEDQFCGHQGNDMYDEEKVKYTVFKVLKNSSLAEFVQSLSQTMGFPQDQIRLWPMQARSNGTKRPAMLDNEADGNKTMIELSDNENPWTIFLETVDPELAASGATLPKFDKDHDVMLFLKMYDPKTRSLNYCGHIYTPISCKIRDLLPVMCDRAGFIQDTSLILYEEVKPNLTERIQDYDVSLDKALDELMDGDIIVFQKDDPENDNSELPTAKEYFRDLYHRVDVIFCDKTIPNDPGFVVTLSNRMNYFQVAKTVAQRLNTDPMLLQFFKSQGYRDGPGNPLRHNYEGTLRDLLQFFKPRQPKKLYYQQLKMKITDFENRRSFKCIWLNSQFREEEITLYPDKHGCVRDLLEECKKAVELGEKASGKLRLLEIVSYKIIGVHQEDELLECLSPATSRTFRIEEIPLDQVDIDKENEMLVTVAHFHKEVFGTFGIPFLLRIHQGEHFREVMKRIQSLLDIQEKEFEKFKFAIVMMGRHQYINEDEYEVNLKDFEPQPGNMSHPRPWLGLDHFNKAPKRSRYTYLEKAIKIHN
Sequence of USP9X (Q93008 whole entry): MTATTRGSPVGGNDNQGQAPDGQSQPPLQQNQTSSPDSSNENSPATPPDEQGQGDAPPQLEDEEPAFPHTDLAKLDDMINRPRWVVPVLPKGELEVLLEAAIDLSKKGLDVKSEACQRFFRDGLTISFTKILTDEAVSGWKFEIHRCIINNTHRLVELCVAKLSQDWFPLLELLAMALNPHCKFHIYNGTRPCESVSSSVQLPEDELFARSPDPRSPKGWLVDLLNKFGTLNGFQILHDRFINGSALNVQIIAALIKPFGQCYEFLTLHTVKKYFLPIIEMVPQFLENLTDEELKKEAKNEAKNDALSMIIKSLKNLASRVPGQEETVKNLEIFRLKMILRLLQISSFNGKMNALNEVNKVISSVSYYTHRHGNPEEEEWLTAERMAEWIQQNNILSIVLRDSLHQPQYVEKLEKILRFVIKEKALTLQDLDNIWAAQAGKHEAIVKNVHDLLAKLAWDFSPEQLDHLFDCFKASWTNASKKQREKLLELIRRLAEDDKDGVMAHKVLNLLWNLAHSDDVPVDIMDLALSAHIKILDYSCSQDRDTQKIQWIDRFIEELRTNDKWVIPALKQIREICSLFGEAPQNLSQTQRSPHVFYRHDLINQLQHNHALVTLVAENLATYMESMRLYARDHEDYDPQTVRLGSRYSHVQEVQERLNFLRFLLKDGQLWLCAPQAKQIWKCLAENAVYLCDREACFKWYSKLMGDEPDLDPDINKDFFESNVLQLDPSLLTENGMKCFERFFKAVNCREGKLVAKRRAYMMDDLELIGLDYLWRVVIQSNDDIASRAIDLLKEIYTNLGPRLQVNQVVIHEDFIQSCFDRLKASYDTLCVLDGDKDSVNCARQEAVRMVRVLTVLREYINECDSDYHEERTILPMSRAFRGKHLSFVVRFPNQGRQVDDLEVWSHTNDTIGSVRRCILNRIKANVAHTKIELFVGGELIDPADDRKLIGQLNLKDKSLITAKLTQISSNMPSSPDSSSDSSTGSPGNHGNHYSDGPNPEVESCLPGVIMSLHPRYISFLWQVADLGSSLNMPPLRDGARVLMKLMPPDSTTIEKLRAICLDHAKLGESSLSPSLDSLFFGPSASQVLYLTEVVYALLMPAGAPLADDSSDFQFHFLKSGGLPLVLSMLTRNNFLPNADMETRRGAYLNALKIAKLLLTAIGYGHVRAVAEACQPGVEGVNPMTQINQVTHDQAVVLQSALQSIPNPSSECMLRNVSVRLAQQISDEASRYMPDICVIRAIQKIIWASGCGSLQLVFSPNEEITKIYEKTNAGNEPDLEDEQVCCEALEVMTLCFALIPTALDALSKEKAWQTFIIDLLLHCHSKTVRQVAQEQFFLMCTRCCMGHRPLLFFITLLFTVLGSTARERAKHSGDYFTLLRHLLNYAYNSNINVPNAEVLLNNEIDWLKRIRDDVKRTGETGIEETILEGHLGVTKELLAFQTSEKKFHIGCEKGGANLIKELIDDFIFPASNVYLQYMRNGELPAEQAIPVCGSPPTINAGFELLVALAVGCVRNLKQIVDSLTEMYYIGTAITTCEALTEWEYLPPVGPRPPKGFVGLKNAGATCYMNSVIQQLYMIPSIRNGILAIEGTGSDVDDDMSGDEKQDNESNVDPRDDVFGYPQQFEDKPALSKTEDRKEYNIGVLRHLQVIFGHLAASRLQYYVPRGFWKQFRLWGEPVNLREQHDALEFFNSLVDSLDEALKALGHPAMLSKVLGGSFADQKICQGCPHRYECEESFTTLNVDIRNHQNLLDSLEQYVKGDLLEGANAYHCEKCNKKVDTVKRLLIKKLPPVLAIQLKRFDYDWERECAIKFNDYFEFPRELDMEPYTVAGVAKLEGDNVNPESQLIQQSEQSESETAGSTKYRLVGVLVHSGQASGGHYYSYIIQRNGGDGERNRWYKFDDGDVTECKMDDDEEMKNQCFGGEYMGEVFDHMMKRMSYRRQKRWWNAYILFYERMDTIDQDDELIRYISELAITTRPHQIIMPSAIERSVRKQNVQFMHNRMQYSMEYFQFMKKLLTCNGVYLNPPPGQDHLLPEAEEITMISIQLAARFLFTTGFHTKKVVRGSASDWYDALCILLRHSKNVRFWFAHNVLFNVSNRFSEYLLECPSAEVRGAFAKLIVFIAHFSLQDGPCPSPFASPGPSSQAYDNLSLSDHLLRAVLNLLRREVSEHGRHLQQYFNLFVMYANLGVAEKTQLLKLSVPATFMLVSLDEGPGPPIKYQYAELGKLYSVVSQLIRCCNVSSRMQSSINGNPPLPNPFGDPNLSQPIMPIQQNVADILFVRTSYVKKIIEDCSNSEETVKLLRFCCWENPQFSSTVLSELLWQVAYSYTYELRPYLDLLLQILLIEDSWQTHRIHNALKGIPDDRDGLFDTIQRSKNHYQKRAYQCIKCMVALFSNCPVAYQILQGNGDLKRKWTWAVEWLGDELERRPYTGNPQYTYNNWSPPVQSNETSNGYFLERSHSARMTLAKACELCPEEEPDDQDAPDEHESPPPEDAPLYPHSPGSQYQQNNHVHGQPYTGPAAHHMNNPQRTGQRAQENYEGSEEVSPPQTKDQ
Sequence of UniProt O00487 (O00487 whole entry): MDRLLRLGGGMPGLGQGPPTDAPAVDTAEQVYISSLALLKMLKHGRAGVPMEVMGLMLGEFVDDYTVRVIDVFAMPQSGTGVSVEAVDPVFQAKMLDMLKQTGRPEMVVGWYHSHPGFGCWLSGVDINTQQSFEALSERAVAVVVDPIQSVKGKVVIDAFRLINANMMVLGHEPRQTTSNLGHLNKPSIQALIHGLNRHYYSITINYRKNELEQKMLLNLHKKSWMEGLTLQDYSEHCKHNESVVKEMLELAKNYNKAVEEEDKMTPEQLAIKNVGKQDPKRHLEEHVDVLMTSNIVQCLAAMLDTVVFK
Sequence of USP46 (P62068 whole entry): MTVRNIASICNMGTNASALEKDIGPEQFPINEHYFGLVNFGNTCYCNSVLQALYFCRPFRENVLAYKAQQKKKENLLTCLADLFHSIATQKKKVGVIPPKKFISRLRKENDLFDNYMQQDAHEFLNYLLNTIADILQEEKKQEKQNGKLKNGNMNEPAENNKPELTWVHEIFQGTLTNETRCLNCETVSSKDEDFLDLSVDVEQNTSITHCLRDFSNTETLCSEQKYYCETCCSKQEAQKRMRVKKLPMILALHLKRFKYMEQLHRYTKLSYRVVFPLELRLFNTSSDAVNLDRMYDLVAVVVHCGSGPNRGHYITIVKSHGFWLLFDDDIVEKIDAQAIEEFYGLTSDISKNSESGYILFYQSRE

Cl.O=C(CCl)NCc1ccnc(Oc2ccccc2F)c1
inactive: [1] -0.336 | [2] 0.0702 | [3] -0.71 | [4] -0.278 | [5] 0.126 | [6] 0.365 | [7] -0.357 | [8] -0.181 | [9] -0.17 | [10] 0.13
